From PubChem BioAssay
For some assays here: Measured potencies and affinities stand elsewhere. Active and inactive are the calls of the source. Unless noted, the rule behind the calls is not given here.

What was measured:
[1] = antimalarial activity against Dd2 strain (AID 2302;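 active = growth inhibition above 50% at the single 2 µM test dose, taken to imply half-maximal potency below 2 µM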;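 note: 0% = DMSO untreated growth and 100% = chloroquine plus artemisinin killed control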); conditions: P. falciparum Dd2 in RBCs, LDH growth readout, 72 h; at 2 µM; hits give high values
[2] = HepG2 cytotoxicity, primary screen, cytotoxicity control for P. falciparum antimalarial project, cell-based, ATP luminescence (AID 2303;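 active = inhibition above 50%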;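 note: 0% = DMSO wells and 100% = digitonin-killed cells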); conditions: HepG2 viability, 24-48 h, at 10 µM, hits give high values
[3] = target: L-lactate dehydrogenase (Plasmodium falciparum (isolate CDC / Honduras)) (UniProt Q27743); assay: PfLDH activity inhibition – cell lysate, 3D7 strain, counter-screen for P. falciparum growth inhibition project (AID 2304);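 note: 0% = vehicle and 100% = reference inhibitor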; conditions: P. falciparum 3D7 crude extract, LDH APAD/NBT absorbance; at 2 µM; hits give high values
[4] = inhibition of 3D7 malaria parasite growth – strain 3D7 (AID 2306);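 note: 0% = DMSO wells and 100% = chloroquine plus artemisinin control wells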; conditions: P. falciparum 3D7 erythrocytic growth, LDH absorbance, 72 h; at 2 µM; hits give high values
[5] = target: Calcium-dependent protein kinase 1 (Plasmodium falciparum (isolate 3D7)) (UniProt P62344); assay: PfCDPK1 kinase inhibitors, biochemical, TCAMS library (AID 1159585; cut-off not given, nearly all actives have IC50 up to about 0.98 µM;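 note: inhibitors leave more ATP so luminescence rises with inhibition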); conditions: recombinant PfCDPK1, Kinase-Glo ATP depletion luminescence
[6] = target: Plasmodium falciparum protein kinase 6 (PK6, PF3D7_1337100) (UniProt Q8IDW1); assay: PfPK6 kinase inhibitors, biochemical, TCAMS library (AID 1159586); conditions: recombinant PfPK6, Kinase-Glo ATP depletion luminescence
[7] = target: Protein kinase 7 (PK7), Plasmodium falciparum 3D7 (PF3D7_0213400) (UniProt Q7YTF7); assay: inhibition of Plasmodium PK7 catalytic activity – biochemical, TCAMS antimalarial set, Kinase-Glo luminescence (AID 1159587); conditions: recombinant PfPK7, Kinase-Glo ATP depletion luminescence
[8] = target: Calcium-dependent protein kinase 4 (Plasmodium falciparum (isolate 3D7)) (UniProt Q8IBS5); assay: PfCDPK4 kinase inhibitors, biochemical, TCAMS library (AID 1159588; cut-off not given, nearly all actives have IC50 up to about 0.91 µM); conditions: recombinant PfCDPK4, Kinase-Glo ATP depletion luminescence
Calcium-dependent protein kinase 4 (Plasmodium falciparum (isolate 3D7)), sequence (Q8IBS5 whole entry, looked up): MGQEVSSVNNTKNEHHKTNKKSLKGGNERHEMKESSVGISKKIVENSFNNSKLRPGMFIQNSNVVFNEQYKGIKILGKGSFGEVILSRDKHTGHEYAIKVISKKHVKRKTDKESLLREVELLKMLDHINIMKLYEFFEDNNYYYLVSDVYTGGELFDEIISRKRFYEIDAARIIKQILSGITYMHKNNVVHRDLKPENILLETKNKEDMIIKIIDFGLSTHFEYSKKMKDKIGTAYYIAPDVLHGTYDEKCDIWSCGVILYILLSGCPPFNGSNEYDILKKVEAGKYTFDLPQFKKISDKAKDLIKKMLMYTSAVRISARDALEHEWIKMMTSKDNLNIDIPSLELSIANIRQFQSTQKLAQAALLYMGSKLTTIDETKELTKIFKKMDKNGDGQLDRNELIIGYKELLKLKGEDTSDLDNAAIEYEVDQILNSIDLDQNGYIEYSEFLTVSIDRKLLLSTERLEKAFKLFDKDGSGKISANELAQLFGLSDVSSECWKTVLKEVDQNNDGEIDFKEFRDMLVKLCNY

Plasmodium falciparum protein kinase 6 (PK6, PF3D7_1337100), sequence (Q8IDW1 1-305): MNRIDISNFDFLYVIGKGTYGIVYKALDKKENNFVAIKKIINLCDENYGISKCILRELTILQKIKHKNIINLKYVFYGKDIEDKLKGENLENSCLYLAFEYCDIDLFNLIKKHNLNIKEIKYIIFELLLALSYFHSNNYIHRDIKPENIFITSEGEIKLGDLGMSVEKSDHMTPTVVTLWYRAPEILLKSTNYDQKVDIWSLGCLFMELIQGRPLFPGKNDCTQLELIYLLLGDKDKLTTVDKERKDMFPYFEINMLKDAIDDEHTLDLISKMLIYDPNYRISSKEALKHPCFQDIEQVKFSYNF
Calcium-dependent protein kinase 1 (Plasmodium falciparum (isolate 3D7)), sequence (P62344 whole entry, looked up): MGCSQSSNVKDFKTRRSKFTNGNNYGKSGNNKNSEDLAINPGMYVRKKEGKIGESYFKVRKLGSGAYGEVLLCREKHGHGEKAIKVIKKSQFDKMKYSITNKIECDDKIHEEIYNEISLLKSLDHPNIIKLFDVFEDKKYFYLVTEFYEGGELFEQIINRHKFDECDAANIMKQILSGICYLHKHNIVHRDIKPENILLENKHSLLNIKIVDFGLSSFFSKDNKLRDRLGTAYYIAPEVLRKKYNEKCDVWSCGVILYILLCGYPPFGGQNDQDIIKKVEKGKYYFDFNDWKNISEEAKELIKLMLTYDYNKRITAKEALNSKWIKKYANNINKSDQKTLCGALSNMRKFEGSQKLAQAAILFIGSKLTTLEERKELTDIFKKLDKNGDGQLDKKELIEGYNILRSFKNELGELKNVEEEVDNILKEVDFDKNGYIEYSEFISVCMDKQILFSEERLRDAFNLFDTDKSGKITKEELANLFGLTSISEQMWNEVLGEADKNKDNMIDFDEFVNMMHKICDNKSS
L-lactate dehydrogenase (Plasmodium falciparum (isolate CDC / Honduras)), sequence (Q27743 whole entry, looked up): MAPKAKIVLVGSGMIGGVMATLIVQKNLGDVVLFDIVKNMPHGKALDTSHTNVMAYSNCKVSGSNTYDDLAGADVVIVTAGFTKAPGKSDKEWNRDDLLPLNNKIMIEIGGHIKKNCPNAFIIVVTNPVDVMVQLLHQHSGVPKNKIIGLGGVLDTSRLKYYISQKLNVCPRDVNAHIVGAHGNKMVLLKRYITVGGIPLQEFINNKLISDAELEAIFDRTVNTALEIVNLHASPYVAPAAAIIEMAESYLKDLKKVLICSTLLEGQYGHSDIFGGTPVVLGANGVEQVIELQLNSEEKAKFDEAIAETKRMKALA
Protein kinase 7 (PK7), Plasmodium falciparum 3D7 (PF3D7_0213400), sequence (Q7YTF7 1-343): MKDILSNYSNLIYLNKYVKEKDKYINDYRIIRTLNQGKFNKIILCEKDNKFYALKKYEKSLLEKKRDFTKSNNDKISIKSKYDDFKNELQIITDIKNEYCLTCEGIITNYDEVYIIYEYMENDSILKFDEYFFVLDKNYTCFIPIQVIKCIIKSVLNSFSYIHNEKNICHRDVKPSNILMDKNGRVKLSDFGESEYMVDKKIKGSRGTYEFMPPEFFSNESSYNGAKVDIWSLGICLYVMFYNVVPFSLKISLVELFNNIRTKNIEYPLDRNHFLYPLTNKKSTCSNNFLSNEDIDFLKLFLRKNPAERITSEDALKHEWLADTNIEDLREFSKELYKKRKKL

Cc1nc2ccc3nc(NC(=O)c4ccno4)sc3c2s1
inactive: inhibition [2] 6% | inhibition [3] 1% | outcome [5] | outcome [6] | outcome [7] | outcome [8]
active: growth inhibition [1] 97% | growth inhibition [4] 99%

COc1ccc(Cn2c(Nc3cccc(C(F)(F)F)c3)nc3cc(C(=O)NC(C)C)cnc32)cc1Cl
active: growth inhibition [1] 81% | growth inhibition [4] 85%
inactive: inhibition [2] -6% | inhibition [3] 1% | outcome [5] | outcome [6] | outcome [7] | outcome [8]

O=C(Nc1ccc2nccc(N3CCN4CCC[C@H]4C3)c2c1)c1ccc(Cl)c(Cl)c1
inactive: inhibition [2] 18% | inhibition [3] -8% | outcome [5] | outcome [6] | outcome [7] | outcome [8]
active: growth inhibition [1] 98% | growth inhibition [4] 101%

O=C(Nc1ccsc1)Nc1cccc(-c2cccc(-c3nc4ccccc4[nH]3)c2)c1
active: growth inhibition [1] 55% | inhibition [2] 61% | growth inhibition [4] 101%
inactive: inhibition [3] -7% | outcome [5] | outcome [6] | outcome [7] | outcome [8]

CNCCNCc1ccc(-c2ccc(-c3nc4ccccc4[nH]3)s2)cc1
inactive: growth inhibition [1] 15% | inhibition [2] 11% | inhibition [3] 5% | outcome [5] | outcome [6] | outcome [7] | outcome [8]
active: growth inhibition [4] 99%

CN1CCN=C1c1ccc(NC(=O)Nc2ccc(C3=NCCN3C)cc2)cc1
inactive: inhibition [2] 7% | inhibition [3] -1% | outcome [5] | outcome [6] | outcome [7] | outcome [8]
active: growth inhibition [1] 69% | growth inhibition [4] 85%

CN1N=C2c3ccccc3CCC2C1c1ccc(C#N)cc1 (stereo not given)
active: growth inhibition [1] 85% | growth inhibition [4] 95%
inactive: inhibition [2] -9% | inhibition [3] 2% | outcome [5] | outcome [6] | outcome [7] | outcome [8]

Cc1cc(N(C)C)nc(Nc2ccc(NC(=O)COc3ccccc3)cc2)n1
inactive: inhibition [2] 15% | inhibition [3] 3% | outcome [5] | outcome [6] | outcome [7] | outcome [8]
active: growth inhibition [1] 67% | growth inhibition [4] 101%

Cc1ccc(Oc2ccc(CNc3nc(Nc4cccc(F)c4)nc(Nc4cccc(F)c4)n3)cc2)cc1
active: growth inhibition [4] 86%
inactive: growth inhibition [1] -2% | inhibition [2] -5% | inhibition [3] -2% | outcome [5] | outcome [6] | outcome [7] | outcome [8]

Cc1ccc2oc3cc(-c4nn[nH]n4)ccc3c(=O)c2c1
active: growth inhibition [1] 96% | growth inhibition [4] 97%
inactive: inhibition [2] 2% | inhibition [3] -6% | outcome [5] | outcome [6] | outcome [7] | outcome [8]

O=C(Cc1ccccc1)NC(CCN1CCC(N(C2CC2)S(=O)(=O)c2cccc(C(F)(F)F)c2)CC1)c1ccc(Cl)c(Cl)c1 (stereo not given)
active: growth inhibition [4] 85%
inactive: growth inhibition [1] 27% | inhibition [2] 19% | inhibition [3] 6% | outcome [5] | outcome [6] | outcome [7] | outcome [8]

CO/C(=C\C=C\c1cc2cc(Cl)c(Cl)cc2[nH]1)C(=O)NCCCN1CCN(c2cccc(CCCO)c2)CC1
active: inhibition [2] 66% | growth inhibition [4] 90%
inactive: growth inhibition [1] 36% | inhibition [3] 3% | outcome [5] | outcome [6] | outcome [7] | outcome [8]

COCCN1CCC(NCC(C)(C)c2nc(-c3ccc(Cl)c(O)c3)c(-c3ccncc3)[nH]2)CC1
active: growth inhibition [4] 102%
inactive: growth inhibition [1] 47% | inhibition [2] -8% | inhibition [3] -2% | outcome [5] | outcome [6] | outcome [7] | outcome [8]

CCN(CC)CC#Cc1ccc2[nH]c(C)c(Cl)c(=O)c2c1
inactive: inhibition [2] 11% | inhibition [3] -6% | outcome [5] | outcome [6] | outcome [7] | outcome [8]
active: growth inhibition [1] 95% | growth inhibition [4] 96%

Cc1nc(-c2ccc(-c3ccc(C(=O)Nc4ccc(-n5ccnc5)c(N5CCN(C)CC5)c4)cc3)c(C)c2)no1
inactive: inhibition [2] 34% | inhibition [3] 2% | outcome [5] | outcome [6] | outcome [7] | outcome [8]
active: growth inhibition [1] 100% | growth inhibition [4] 100%

Cc1ccc(NC(=O)NC2CCN(CCC(NC(=O)Cc3ccccc3)c3ccc(Cl)c(Cl)c3)CC2)cc1 (stereo not given)
inactive: growth inhibition [1] 2% | inhibition [2] 16% | inhibition [3] -1% | outcome [5] | outcome [6] | outcome [7] | outcome [8]
active: growth inhibition [4] 100%

NC1=NC2(CCCCC2)N(OCCCOc2cccc3ccccc23)C(N)=N1
active: growth inhibition [1] 96% | inhibition [2] 67% | growth inhibition [4] 95%
inactive: inhibition [3] -2% | outcome [5] | outcome [6] | outcome [7] | outcome [8]

O=C(Nc1ccc(-c2ccc(-c3nc4ccccc4[nH]3)s2)cc1)Nc1ccsc1
inactive: inhibition [2] 25% | inhibition [3] 5% | outcome [5] | outcome [6] | outcome [7] | outcome [8]
active: growth inhibition [1] 54% | growth inhibition [4] 100%

CCCNCc1ccc(-c2ccc(CN(CCOC)C(=O)c3ccc([N+](=O)[O-])c(C)c3)cc2)nc1
inactive: growth inhibition [1] 23% | inhibition [2] 2% | inhibition [3] 1% | outcome [5] | outcome [6] | outcome [7] | outcome [8]
active: growth inhibition [4] 97%

Fc1cccc(COc2ccc(Nc3ncnc4sc(C#Cc5ncc[nH]5)cc34)cc2Cl)c1
active: growth inhibition [1] 95% | inhibition [2] 55% | growth inhibition [4] 100%
inactive: inhibition [3] -3% | outcome [5] | outcome [6] | outcome [7] | outcome [8]

Cc1ccc(/C=C/C(=O)NCCCCCN2CCN(C(=O)Nc3ccc(Cl)c(C(F)(F)F)c3)CC2)cc1
active: growth inhibition [4] 93%
inactive: growth inhibition [1] -3% | inhibition [2] 10% | inhibition [3] -2% | outcome [5] | outcome [6] | outcome [7] | outcome [8]

CCN1CCC(N(Cc2ccc(-c3ccc(C(F)(F)F)cc3)cc2)C(=O)Cn2c(CCc3cccc(F)c3F)nc(=O)c3ccccc32)CC1
inactive: inhibition [3] 3% | outcome [5] | outcome [6] | outcome [7] | outcome [8]
active: growth inhibition [1] 95% | inhibition [2] 99% | growth inhibition [4] 95%

CCN(CCCN1CCCC1)c1cc(C)nc(Nc2ccc(Cl)cc2)n1
active: growth inhibition [4] 100%
inactive: growth inhibition [1] 12% | inhibition [2] 5% | inhibition [3] 1% | outcome [5] | outcome [6] | outcome [7] | outcome [8]

COc1ccc(S(=O)(=O)N(CCCN2CCN(C)CC2)Cc2csc(-c3ccc(CNCc4ccccc4)cc3)n2)cc1
active: growth inhibition [1] 86% | growth inhibition [4] 88%
inactive: inhibition [2] 10% | inhibition [3] 6% | outcome [5] | outcome [6] | outcome [7] | outcome [8]

Cc1ccc(F)c(C(=O)Nc2cccc(-c3nn4ccccc4c3-c3ccnc(Nc4cccc(F)c4)n3)c2)c1F
inactive: inhibition [2] 35% | inhibition [3] 6% | outcome [5] | outcome [6] | outcome [7] | outcome [8]
active: growth inhibition [1] 60% | growth inhibition [4] 98%

C#CCOc1ccc2ccccc2c1CNCCCCCCNCc1c(OCC#C)ccc2ccccc12
inactive: inhibition [3] -3% | outcome [5] | outcome [6] | outcome [7] | outcome [8]
active: growth inhibition [1] 98% | inhibition [2] 100% | growth inhibition [4] 100%

CN(C)CCn1c(N)c(-c2nc3ccccc3s2)c2nc(C#N)c(C#N)nc21
active: growth inhibition [4] 94%
inactive: growth inhibition [1] 40% | inhibition [2] 4% | inhibition [3] -7% | outcome [5] | outcome [6] | outcome [7] | outcome [8]

CCNc1cc(C(=O)N[C@@H](Cc2ccccc2)[C@H](O)CNC2CCC(C(C)(C)C)CC2)cc(N2CCCC2=O)c1 (stereo not given in full)
active: growth inhibition [1] 98% | growth inhibition [4] 98%
inactive: inhibition [2] 38% | inhibition [3] -3% | outcome [5] | outcome [6] | outcome [7] | outcome [8]

COc1cccc(NC(=O)c2cc(C(=O)Nc3cccc(OC)c3)cc([N+](=O)[O-])c2)c1
inactive: inhibition [2] 1% | inhibition [3] -3% | outcome [5] | outcome [6] | outcome [7] | outcome [8]
active: growth inhibition [1] 61% | growth inhibition [4] 99%

Cc1cc(C)n(-c2nc(Nc3cccc(C(F)(F)F)c3)nc(-n3nc(C)cc3C)n2)n1
inactive: inhibition [2] -8% | inhibition [3] -6% | outcome [5] | outcome [6] | outcome [7] | outcome [8]
active: growth inhibition [1] 88% | growth inhibition [4] 99%

NC(N)=NN=Cc1cc([N+](=O)[O-])ccc1Sc1ccccc1CO
active: growth inhibition [4] 84%
inactive: growth inhibition [1] -1% | inhibition [2] 25% | inhibition [3] -2% | outcome [5] | outcome [6] | outcome [7] | outcome [8]

CCc1c[nH]c2c(N3CCCS3(=O)=O)cc(C(=O)N[C@@H](Cc3ccccc3)[C@H](O)CNC(C)(C)CCCC(C)C)cc12
active: growth inhibition [1] 98% | growth inhibition [4] 96%
inactive: inhibition [2] 13% | inhibition [3] -2% | outcome [5] | outcome [6] | outcome [7] | outcome [8]

CC(=O)Nc1ccc(OCCN(CC(C)C)c2ccc(C(F)(F)F)c(C#N)c2)c(Cl)c1
inactive: inhibition [2] 13% | inhibition [3] 2% | outcome [5] | outcome [6] | outcome [7] | outcome [8]
active: growth inhibition [1] 95% | growth inhibition [4] 96%

Cc1cc(-c2cccc3c(NC(=O)N4CCc5cc6nccc(N7CCN8CCC[C@H]8C7)c6cc54)cccc23)cc(C)n1
active: growth inhibition [1] 100% | growth inhibition [4] 101%
inactive: inhibition [2] 12% | inhibition [3] 6% | outcome [5] | outcome [6] | outcome [7] | outcome [8]

Cc1cccc2[nH]c(-c3ccc(-c4ccc(NC(=O)NCc5ccccc5)cc4)s3)nc12
active: inhibition [2] 79% | growth inhibition [4] 93%
inactive: growth inhibition [1] 8% | inhibition [3] 5% | outcome [5] | outcome [6] | outcome [7] | outcome [8]

NC(=O)c1cccc(Nc2nccc(Nc3ccc4[nH]c(-c5ccccc5)cc4c3)n2)c1
active: growth inhibition [1] 98% | growth inhibition [4] 101%
inactive: inhibition [2] 28% | inhibition [3] -2% | outcome [5] | outcome [6] | outcome [7] | outcome [8]

CC(=O)c1cccc(NC(=O)c2ccc(Cl)c(S(=O)(=O)N3CCc4ccccc43)c2)c1
inactive: growth inhibition [1] 11% | inhibition [2] 13% | inhibition [3] 0% | outcome [5] | outcome [6] | outcome [7] | outcome [8]
active: growth inhibition [4] 93%

CC1(C)N=C(N)N=C(N)N1O
inactive: growth inhibition [1] 1% | inhibition [2] 7% | inhibition [3] -5% | outcome [5] | outcome [6] | outcome [7] | outcome [8]
active: growth inhibition [4] 93%

Cc1cc(N2CCN(CC3CCN(C)CC3)CC2)nc(Nc2ccc(Br)cc2)n1
active: growth inhibition [1] 100% | growth inhibition [4] 100%
inactive: inhibition [2] 31% | inhibition [3] 5% | outcome [5] | outcome [6] | outcome [7] | outcome [8]

Nc1c(Cl)cc(C(O)CNCCCCCCOCCC=C2CCOCC2)cc1Cl (stereo not given)
inactive: growth inhibition [1] 9% | inhibition [2] 7% | inhibition [3] 0% | outcome [5] | outcome [6] | outcome [7] | outcome [8]
active: growth inhibition [4] 100%
